PubChem BioAssay AID1159580 (chemical genetic matrix, 2015)
Several values for one entry are separate records, joined by “and”; a condition that tells them apart may be missing. Equal entries are not always repeated. Among all 5,500 compounds or so, about 2,000 (36%) were called active. Roughly 18% stayed inconclusive and do not appear here. Cut-off read from the data, not from the text of the source: active = normalized growth mostly below about 0.91 (no sharp cut-off); inconclusive = no clear call, values can overlap the other calls; inactive = mostly above about 0.92. Some of the results follow.

Assay: chemical genetic growth profiling, strain panel (AID 1159580);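 note: tested at 20 µM; growth read once vehicle control cultures reached saturation at 30 °C; 1 = growth at the plate median or of vehicle wells; lower values mean less growth of the strain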
Conditions: S. cerevisiae deletion strains, growth OD

Measured: normalized growth

CN(C)CCCN1c2ccccc2Sc2ccccc21
inactive: locus YAL013W, strain DEP1, hits give low values 0.988 and 0.967 | locus YAL021C, strain ccr4, hits give low values 0.92 | locus YAL026C, strain drs2, hits give low values 0.936 | locus YAL030W, strain snc1, hits give low values 1.01 | locus YAL040C, strain CLN3, hits give low values 0.964 | locus YBL061C, strain skt5, hits give low values 1 | locus YBR009C, strain hhf1, hits give low values 0.985 | locus YBR021W, strain FUR4, hits give low values 0.961 | locus YBR023C, strain chs3, hits give low values 1 | locus YBR171W, strain sec66, hits give low values 0.996 | locus YBR229C, strain ROT2, hits give low values 0.999 | locus YBR231C, strain swc5, hits give low values 1.03 | locus YBR279W, strain paf1, hits give low values 0.977 | locus YCL011C, strain gbp2, hits give low values 0.996 | locus YCL016C, strain dcc1, hits give low values 1.01 | locus YCL029C, strain bik1, hits give low values 1.02 | locus YCL061C, strain MRC1 (second series), hits give low values 0.983 | locus YCL061C, strain MRC1, hits give low values 0.993 | locus YCL069W, strain vba3, hits give low values 0.978 | locus YCR088W, strain abp1, hits give low values 0.984 | locus YDL005C, strain med2, hits give low values 1.03 | locus YDL035C, strain GPR1, hits give low values 1.02 | locus YDL040C, strain nat1, hits give low values 1 | locus YDL074C, strain BRE1, hits give low values 1.01 | locus YDL101C, strain DUN1, hits give low values 1.03 | locus YDL134C, strain PPH21, hits give low values 1.01 | locus YDL185W, strain tfp1, hits give low values 1.01 | locus YDL192W, strain arf1, hits give low values 1.02 | locus YDR001C, strain nth1, hits give low values 0.985 | locus YDR069C, strain doa4, hits give low values 0.94 | locus YDR101C, strain arx1, hits give low values 1.01 | locus YDR137W, strain rgp1, hits give low values 1.13 | locus YDR150W, strain NUM1, hits give low values 1.01 | locus YDR159W, strain sac3, hits give low values 0.984 | locus YDR162C, strain NBP2, hits give low values 1 | locus YDR195W, strain ref2 1.07 | locus YDR297W, strain sur2, hits give low values 1.01 | locus YDR318W, strain mcm21, hits give low values 1.02 | locus YDR334W, strain swr1, hits give low values 0.95 | locus YDR335W, strain msn5, hits give low values 0.994 | locus YDR363W, strain ESC2, hits give low values 0.976 | locus YDR388W, hits give low values 1.01 | locus YDR392W, strain spt3, hits give low values 1.09 | locus YDR502C, strain sam2, hits give low values 1.01 | locus YEL003W, strain gim4, hits give low values 0.994 | locus YEL037C, strain rad23, hits give low values 0.976 | locus YEL061C, strain CIN8 (second series), hits give low values 0.96 | locus YEL061C, strain CIN8, hits give low values 1 | locus YER002W, strain NOP16, hits give low values 0.988 | locus YER015W, strain faa2, hits give low values 0.991 | locus YER016W, strain bim1, hits give low values 0.986 | locus YER110C, hits give low values 1.02 | locus YER111C, strain swi4, hits give low values 0.973 | locus YER155C, strain BEM2 (second series), hits give low values 1.01 | locus YER155C, strain BEM2, hits give low values 1 | locus YER167W, strain BCK2, hits give low values 1.01 | locus YFR010W, strain ubp6, hits give low values 0.92 | locus YGL078C, strain dbp3, hits give low values 1.01 | locus YGL086W, strain mad1, hits give low values 1.02 | locus YGL167C, strain pmr1, hits give low values 0.981 | locus YGL173C, strain kem1, hits give low values 0.981 | locus YGL227W, strain vid30, hits give low values 0.996 | locus YGL240W, strain doc1, hits give low values 1.04 | locus YGL248W, strain PDE1, hits give low values 1 | locus YGL253W, strain hxk2, hits give low values 0.994 | locus YGR078C, strain PAC10, hits give low values 1.01 | locus YGR135W, strain pre9, hits give low values 0.993 | locus YGR229C, strain SMI1, hits give low values 0.971 | locus YGR252W, strain gcn5, hits give low values 0.975 | locus YHR013C, strain ard1, hits give low values 0.964 | locus YHR027C, strain rpn1, hits give low values 0.989 | locus YHR030C, strain SLT2, hits give low values 1 and 1.01 | locus YHR079C, strain IRE1 (second series), hits give low values 1.01 | locus YHR079C, strain IRE1, hits give low values 1.01 | locus YHR094C, strain hxt1, hits give low values 1.01 | locus YHR129C, strain ARP1, hits give low values 1.02 | locus YHR142W, strain chs7, hits give low values 1.01 | locus YHR200W, strain rpn10, hits give low values 1.02 | locus YIL066C, strain RNR3, hits give low values 1 | locus YIL073C, strain SPO22, hits give low values 1.02 | locus YIL125W, strain kgd1, hits give low values 1.01 | locus YIR030C, strain dcg1, hits give low values 1.02 | locus YJL092W, strain hpr5, hits give low values 0.989 | locus YJL095W, strain BCK1 (second series), hits give low values 1 | locus YJL095W, strain BCK1, hits give low values 0.987 and 1.02 | locus YJL115W, strain asf1, hits give low values 0.975 | locus YJL129C, strain trk1, hits give low values 1.01 | locus YJL134W, strain LCB3, hits give low values 1 | locus YJL154C, strain vps35, hits give low values 0.977 | locus YJL164C, strain tpk1, hits give low values 0.992 | locus YJL166W, strain qcr8, hits give low values 0.995 | locus YJL168C, strain set2, hits give low values 1.02 | locus YJL187C, strain SWE1 (second series), hits give low values 1 | locus YJR043C, strain POL32, hits give low values 1.02 | locus YJR066W, strain TOR1, hits give low values 0.963
